The source of these data is PubChem BioAssay.

The structures appear in SMILES notation. Inconclusive results are not listed. Calls of active or inactive are those of the source. Cut-off read from the data, not from the text of the source, unless noted: active = percent of DMSO control GFP below about 86%; inactive = the rest, inconclusive results apart.

One may read the inhibition as the relative decrease from the control value, in per cent.

The nature of assay [1]: rapamycin-like changes in RPL19A-GFP expression – cell-based, S. cerevisiae, multiplex flow cytometry, primary screen (AID 1862).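 Note: lower values mimic rapamycin by blocking the RPL19A rise seen in DMSO cells.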 Conditions: S. cerevisiae RPL19A-GFP strain, flow cytometry fluorescence, 3 h; at 10 µM; stronger effect = lower value. A general note: A flow cytometer gives signals particle by particle.
Assay [2] can be described thus: TOR pathway GLN3 branch reporter MEP2-GFP changes – S. cerevisiae, multiplex flow cytometry, primary screen (AID 1867;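 active = GFP response, as percent of the DMSO control, above the screen-wide mean plus 3 SD, about 139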;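 note: median GFP channel fluorescence of barcode-gated MEP2-GFP cells measured by flow cytometry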). Conditions: S. cerevisiae MEP2-GFP strain, 3 h, at 10 µM, stronger effect = higher value, 100% means same as DMSO wells.
The nature of assay [3]: TOR pathway RTG branch CIT2 reporter changes – S. cerevisiae, GFP fusion, multiplex flow cytometry, primary screen (AID 1870;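 active = percent response above a set limit, the screen-wide mean plus 3 SD, cut at about 130% in these data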;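 note: barcoded CIT2-GFP strain pooled with four other GFP strains with rapamycin as positive control; median GFP fluorescence per well over plate mean of DMSO wells so 100% = DMSO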). To be noted: S. cerevisiae CIT2-GFP expression, 3 h, at 10 µM, stronger effect = higher value.
Assay [4] is described as follows: TOR pathway LAP4-GFP level changes – S. cerevisiae, multiplex flow cytometry, primary screen (AID 1873;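 active = GFP signal, as percent of the solvent control, above the screen mean plus 3 SD, about 149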). Conditions: S. cerevisiae LAP4-GFP expression, 3 h, at 10 µM, stronger effect = higher value.
A short description of assay [5]: yeast AGP1-GFP level changes, GLN3 branch – cell-based, multiplex flow cytometry, S. cerevisiae, primary screen (AID 1887;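 active = GFP signal above the screen-wide mean plus 3 SD, that is over about 124.5% of the solvent control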;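 note: AGP1-GFP fusion strain of S. cerevisiae within a five-strain barcoded multiplex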). To be noted: 3 h, at 10 µM, stronger effect = higher value.
Assay [6] is described as follows: reduced mouse 2C T cell binding to pMHC/ICAM-1 vesicles – MLPCN validation set, flow cytometry, LFA-1/ICAM-1 modulator project, pilot screen (AID 2523;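 active = response below a set limit, under 55% cells CD8-positive and vesicle-bound, and CD8 cells' 90th-percentile brightness under 279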;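 for vesicle binding response: mean PE anti-B7-1 fluorescence of CD8+ cells relative to row control; 100% = QL9-loaded vesicles with DMSO vehicle in the same plate row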). Conditions: 2C mouse CD8+ T cells, at 7 µM, stronger effect = lower value; double positive events: measured here: CD8+/vesicle+ event percentage.
The target of assay [7] is Integrin beta-1 (Homo sapiens) + Integrin alpha-4 (Homo sapiens) (UniProt P13612+P05556). In words: alpha4beta1 integrin LIBS antibody binding reduction – U937 cells, HUTS-21 mAb, flow cytometry, validation set, VLA-4 allosteric modulator project, pilot screen (AID 2674;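 active = inhibition above 50%, about 3 SD of the validation set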;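 note: antibody binding induced by the VLA-4 ligand LDV present at three times its Kd; 0% = LDV ligand with antibody and no compound and 100% = antibody without LDV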). To be noted: HUTS-21 LIBS mAb binding, at 6.7 µM, stronger effect = higher value, binding induced by LDV ligand.

Assay [8] in a line: calorie-restriction mimetic ROS inhibitors, yeast – validation compound set, pilot screen (AID 2706;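 active = superoxide response below 65% of plate, a cut near 3 SD across the whole screen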;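 note: yeast exposed to compound for one week at 30 degrees C before staining; 100% = mean of all compound wells on the same plate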). Conditions: S. cerevisiae aging, superoxide DHE fluorescence; at 10 µM, stronger effect = lower value.
In assay [9] the target is Beta-adrenergic receptor kinase 1 (Homo sapiens) (UniProt P25098). Put plainly: GRK2 binders displacing RNA aptamer, biochemical, validation, human GRK2, bead flow cytometry (AID 488806;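 active = aptamer binding inhibition above 30%, about 3 SD of noise from non-fluorescent compounds; inactive = inhibition at or below 30%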). Conditions: bead-bound GRK2, FAM-aptamer displacement, at 10 µM, stronger effect = higher value.
For assay [10], the target named is AP-2 complex subunit beta (Homo sapiens) (UniProt P63010). Put plainly: beta-arrestin/AP2 interaction blockers – biochemical, validation set, GST-AP2 beads, flow cytometry, pilot screen (AID 504541;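 active = inhibition above 54%, about 3 SD of non-fluorescent compounds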;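 note: AP2 carries R879A mutation and is captured from E. coli lysate; bead-bound FITC arrestin peptide fluorescence measuring arrestin peptide binding to AP2; 0% = DMSO wells and 100% = excess unlabeled arrestin peptide control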). To be noted: FITC arrestin peptide, at 10 µM, stronger effect = higher value, AP2 beta2 appendage fragment, R879A mutant.
The nature of assay [11]: cytosolic pH regulators acting via V-ATPase – S. cerevisiae, pHLuorin, HTS validation (AID 504600; in the data active = response above about 15%;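 note: plate controls were DMSO for no effect and reference compound for full effect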). Conditions: V-ATPase proton transport, at 10 µM, stronger effect = higher value.
Assay [12] relates to anti-desmoglein-3 scFv antibody binding to human DSG3. In words: blockers of pathogenic pemphigus antibody–desmoglein-3 binding – biochemical, validation compound set, bead-based, flow cytometry, pilot screen (AID 588368;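 active = binding below the plate cutoff, the plate median minus 3 SD, with a reading above zero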;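 note: signal is the median channel fluorescence of bead-bound GFP antibody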). Conditions: Protein G beads, DSG3-Fc, scFv-GFP binding, at 10 µM, stronger effect = lower value.
Assay [13] in a line: Nile Red efflux blockade in pump-expressing yeast – validation compound set, multiplex, phenotypic, pilot screen (AID 588506;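 active = efflux inhibition above 0.42, the validation set average plus 4 SD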;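 note: Nile Red retained in cells so higher fluorescence means more efflux inhibition; 0 = negative control wells and 1 = enniatin B 25 µM full block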). Conditions: S. cerevisiae pump-expressing triplex, Nile Red efflux flow cytometry; at 10 µM; stronger effect = higher value; the pumps come from Candida albicans.
Assay [14] has as its target ATP-binding cassette sub-family B member 6 (Homo sapiens) (UniProt Q9NP58). Put plainly: blockers of ABCB6-driven porphyrin uptake – K562-ABCB6 cells, flow cytometry, validation set, pilot screen (AID 588550;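 active = inhibition above the screen-wide mean plus 3 SD, about 51%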;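 note: 0% = DMSO wells and 100% = benzethonium chloride 70 µM positive control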). Conditions: K562-ABCB6 porphyrin accumulation, 1 h, at 10 µM, stronger effect = higher value.
Assay [15] is described as follows: AML differentiation inducers, ER-HoxA9 marrow cells – cell-based, GFP/MAC1 double positive, flow cytometry, validation set, primary screen (AID 588685;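 active = differentiation response of at least 50%, scaled between solvent and reference control, from cells with both markers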;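 note: compound exposure lasts four days before antibody staining and flow analysis; 0% = DMSO wells and 100% = 5 µM fulvestrant positive control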). Conditions: stronger effect = higher value, normalized: vehicle 0, fulvestrant 100.

Sequence of AP-2 complex subunit beta (Homo sapiens) (P63010 whole entry, looked up, the tested form may be a part, one chain of several): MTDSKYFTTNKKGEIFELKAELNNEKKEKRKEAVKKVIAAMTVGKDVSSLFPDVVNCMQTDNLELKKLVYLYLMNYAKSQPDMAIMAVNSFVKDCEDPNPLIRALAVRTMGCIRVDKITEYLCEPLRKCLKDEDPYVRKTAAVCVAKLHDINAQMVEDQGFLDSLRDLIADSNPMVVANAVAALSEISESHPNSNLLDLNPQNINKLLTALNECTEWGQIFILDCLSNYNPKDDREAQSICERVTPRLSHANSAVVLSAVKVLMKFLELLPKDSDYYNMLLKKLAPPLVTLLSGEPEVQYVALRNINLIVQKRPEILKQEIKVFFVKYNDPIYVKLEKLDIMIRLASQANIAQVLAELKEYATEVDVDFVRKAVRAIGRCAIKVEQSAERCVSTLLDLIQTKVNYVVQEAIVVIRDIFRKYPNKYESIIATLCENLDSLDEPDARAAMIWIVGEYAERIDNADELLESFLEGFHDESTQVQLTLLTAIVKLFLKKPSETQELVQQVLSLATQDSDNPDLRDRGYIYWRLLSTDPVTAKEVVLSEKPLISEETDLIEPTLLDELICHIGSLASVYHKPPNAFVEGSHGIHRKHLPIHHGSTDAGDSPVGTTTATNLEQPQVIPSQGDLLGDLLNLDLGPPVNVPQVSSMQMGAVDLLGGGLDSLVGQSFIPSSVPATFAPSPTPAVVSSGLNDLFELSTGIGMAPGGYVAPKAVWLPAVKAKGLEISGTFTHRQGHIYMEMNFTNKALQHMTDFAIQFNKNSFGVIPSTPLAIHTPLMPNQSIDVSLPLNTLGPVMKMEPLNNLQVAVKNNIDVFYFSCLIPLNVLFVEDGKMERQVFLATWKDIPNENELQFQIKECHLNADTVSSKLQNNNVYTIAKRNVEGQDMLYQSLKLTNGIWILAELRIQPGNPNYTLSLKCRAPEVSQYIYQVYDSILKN
Sequence of ATP-binding cassette sub-family B member 6 (Homo sapiens) (Q9NP58 whole entry, looked up): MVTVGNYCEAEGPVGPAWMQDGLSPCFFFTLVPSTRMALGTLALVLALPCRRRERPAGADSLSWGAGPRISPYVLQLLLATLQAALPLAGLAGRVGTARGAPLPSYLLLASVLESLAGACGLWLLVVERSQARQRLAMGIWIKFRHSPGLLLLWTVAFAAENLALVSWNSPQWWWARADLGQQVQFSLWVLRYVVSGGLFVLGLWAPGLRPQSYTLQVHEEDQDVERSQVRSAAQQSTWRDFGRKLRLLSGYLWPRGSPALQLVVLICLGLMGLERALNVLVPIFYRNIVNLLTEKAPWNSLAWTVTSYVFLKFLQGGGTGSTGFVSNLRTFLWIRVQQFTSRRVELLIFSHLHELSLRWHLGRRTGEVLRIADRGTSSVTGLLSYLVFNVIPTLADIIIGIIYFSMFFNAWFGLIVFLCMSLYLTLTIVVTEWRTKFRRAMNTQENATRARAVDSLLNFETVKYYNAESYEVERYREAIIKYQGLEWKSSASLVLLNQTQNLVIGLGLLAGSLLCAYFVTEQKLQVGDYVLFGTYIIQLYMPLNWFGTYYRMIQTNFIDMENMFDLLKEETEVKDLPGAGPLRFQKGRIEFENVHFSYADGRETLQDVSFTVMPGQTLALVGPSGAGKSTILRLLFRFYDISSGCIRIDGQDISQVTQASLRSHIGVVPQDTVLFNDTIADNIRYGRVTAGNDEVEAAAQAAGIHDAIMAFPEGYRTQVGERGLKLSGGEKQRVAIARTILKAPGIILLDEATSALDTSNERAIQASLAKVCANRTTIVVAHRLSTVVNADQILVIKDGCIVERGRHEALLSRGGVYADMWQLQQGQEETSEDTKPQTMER
Sequence of Integrin beta-1 (Homo sapiens) + Integrin alpha-4 (Homo sapiens) (P05556 whole entry, looked up): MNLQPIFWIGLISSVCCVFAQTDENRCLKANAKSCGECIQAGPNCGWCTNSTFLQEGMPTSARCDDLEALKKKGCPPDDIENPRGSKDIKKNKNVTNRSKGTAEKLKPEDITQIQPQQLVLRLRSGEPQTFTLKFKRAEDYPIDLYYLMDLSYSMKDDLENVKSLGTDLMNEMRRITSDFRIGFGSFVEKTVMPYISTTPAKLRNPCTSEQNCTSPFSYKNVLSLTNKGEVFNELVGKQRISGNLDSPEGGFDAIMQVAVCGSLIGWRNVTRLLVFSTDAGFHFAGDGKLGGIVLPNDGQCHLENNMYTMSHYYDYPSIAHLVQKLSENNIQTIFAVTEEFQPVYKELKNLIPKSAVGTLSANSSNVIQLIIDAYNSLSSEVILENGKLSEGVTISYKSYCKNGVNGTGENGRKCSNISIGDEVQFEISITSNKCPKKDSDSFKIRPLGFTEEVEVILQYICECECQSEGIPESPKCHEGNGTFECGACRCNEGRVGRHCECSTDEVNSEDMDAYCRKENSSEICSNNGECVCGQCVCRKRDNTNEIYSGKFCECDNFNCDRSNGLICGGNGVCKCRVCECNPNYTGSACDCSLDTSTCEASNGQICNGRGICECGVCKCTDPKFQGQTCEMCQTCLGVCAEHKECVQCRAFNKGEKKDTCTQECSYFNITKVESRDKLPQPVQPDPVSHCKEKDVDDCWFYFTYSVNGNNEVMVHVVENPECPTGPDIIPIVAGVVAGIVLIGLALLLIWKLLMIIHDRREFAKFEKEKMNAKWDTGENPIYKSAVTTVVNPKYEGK
Sequence of Integrin beta-1 (Homo sapiens) + Integrin alpha-4 (Homo sapiens) (P13612 whole entry, looked up): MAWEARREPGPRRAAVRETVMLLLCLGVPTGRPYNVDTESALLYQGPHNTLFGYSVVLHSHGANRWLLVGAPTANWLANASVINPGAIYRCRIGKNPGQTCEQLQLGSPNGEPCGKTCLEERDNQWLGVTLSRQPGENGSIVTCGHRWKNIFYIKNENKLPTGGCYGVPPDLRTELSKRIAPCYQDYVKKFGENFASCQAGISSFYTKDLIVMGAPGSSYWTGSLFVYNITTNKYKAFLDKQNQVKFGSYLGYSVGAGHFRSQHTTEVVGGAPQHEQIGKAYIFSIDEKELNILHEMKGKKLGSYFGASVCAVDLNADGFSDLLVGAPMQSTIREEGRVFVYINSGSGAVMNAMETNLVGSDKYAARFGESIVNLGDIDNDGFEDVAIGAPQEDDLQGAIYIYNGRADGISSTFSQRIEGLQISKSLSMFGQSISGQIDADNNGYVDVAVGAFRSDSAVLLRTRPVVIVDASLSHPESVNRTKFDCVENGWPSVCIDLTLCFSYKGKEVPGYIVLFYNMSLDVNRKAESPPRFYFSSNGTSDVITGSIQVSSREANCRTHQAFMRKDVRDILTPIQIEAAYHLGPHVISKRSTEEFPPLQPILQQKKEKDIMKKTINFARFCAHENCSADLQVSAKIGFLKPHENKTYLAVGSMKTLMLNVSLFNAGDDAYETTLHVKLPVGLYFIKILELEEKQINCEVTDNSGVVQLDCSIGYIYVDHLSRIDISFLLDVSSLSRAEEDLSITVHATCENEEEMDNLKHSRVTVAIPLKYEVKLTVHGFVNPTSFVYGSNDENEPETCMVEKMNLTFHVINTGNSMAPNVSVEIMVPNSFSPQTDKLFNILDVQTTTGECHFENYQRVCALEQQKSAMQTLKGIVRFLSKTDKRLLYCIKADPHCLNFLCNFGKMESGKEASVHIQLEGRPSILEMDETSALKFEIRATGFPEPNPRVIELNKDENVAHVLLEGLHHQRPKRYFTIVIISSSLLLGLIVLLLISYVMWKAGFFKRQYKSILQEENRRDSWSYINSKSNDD
Sequence of Beta-adrenergic receptor kinase 1 (Homo sapiens) (P25098 whole entry, looked up): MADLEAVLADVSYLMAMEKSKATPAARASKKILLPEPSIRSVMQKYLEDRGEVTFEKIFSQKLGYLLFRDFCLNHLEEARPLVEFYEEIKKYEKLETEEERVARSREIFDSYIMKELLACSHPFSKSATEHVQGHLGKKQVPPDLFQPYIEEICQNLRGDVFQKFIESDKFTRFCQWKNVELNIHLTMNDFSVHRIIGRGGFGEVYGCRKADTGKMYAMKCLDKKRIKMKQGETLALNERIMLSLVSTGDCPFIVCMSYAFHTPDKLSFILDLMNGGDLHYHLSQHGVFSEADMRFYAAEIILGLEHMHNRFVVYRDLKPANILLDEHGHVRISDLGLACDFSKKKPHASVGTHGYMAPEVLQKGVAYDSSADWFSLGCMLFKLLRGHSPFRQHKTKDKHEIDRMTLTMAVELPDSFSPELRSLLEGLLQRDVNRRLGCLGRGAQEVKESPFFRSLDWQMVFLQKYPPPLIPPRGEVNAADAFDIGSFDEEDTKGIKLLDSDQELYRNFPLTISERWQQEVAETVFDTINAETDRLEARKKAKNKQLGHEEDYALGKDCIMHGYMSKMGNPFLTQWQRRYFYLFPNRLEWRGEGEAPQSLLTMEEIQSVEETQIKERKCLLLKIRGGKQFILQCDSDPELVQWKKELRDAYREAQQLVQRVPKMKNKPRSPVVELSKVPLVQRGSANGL

Take `COc1cc2c(cc1OC)C(c1cc3ccccc3oc1=O)=NC(C)(C)C2`: the percent of DMSO control GFP in [1] is 101% (inactive). The GFP response vs DMSO in [2] was 103% (inactive); in assay [4], 96.4% (inactive). In addition, the percent response of DMSO control in assay [3] is 107% (inactive). Also, in [5], the GFP response, % of DMSO was 100% (inactive). Also, in assay [6], the double positive events turned out to be 46.8%. Also, the vesicle binding response in assay [6] was 137% (inactive). The inhibition was 10.9% (inactive) in [7], -0.33% (inactive) in assay [10] and 10% (inactive) in assay [14]. Also, the superoxide response (% of plate) in assay [8] is 117% (inactive). Also, the aptamer binding inhibition in [9] is 3% (inactive). Also, the response in assay [11] was 2.07% (inactive). For the same compound, the binding (% of control) in [12] was 98.7% (inactive). Also, the efflux inhibition (fraction of control) in assay [13] was 0.1 (inactive). Moreover, in assay [15], the differentiation response was -13.1% (inactive).

Regarding `O=[N+]([O-])c1cc(/C=N/n2cnnc2)ccc1N1CCCC1`, in [1], the percent of DMSO control GFP was 100% (inactive). The GFP response vs DMSO is 99.9% (inactive) in [2] and 95.4% (inactive) in assay [4]. For the same compound, in assay [3], the percent response of DMSO control was 97.9% (inactive). Besides, the GFP response, % of DMSO in [5] was 101% (inactive). Besides, the double positive events in assay [6] came out at 60.8%. Further, the vesicle binding response in assay [6] is 182% (inactive). Further, the inhibition in assay [7] was 10.9% (inactive); in assay [10] it was 5.45% (inactive); in assay [14], 3% (inactive). Also, the superoxide response (% of plate) in assay [8] was 105% (inactive). The aptamer binding inhibition in assay [9] was 6% (inactive). Besides, the response in assay [11] is -0.97% (inactive). Moreover, the binding (% of control) in assay [12] is 96.4% (inactive). The efflux inhibition (fraction of control) in assay [13] is -0.43 (inactive). The differentiation response in assay [15] is -8.27% (inactive).

As for `CN1C(=O)C(O)(CC(=O)/C=C/C=C/c2ccccc2)c2ccccc21` (stereo not given), the percent of DMSO control GFP in assay [1] is 104% (inactive). Moreover, the figures for the GFP response vs DMSO in [2] and in [4] were 98.9% (inactive) and 94.3% (inactive), respectively. Further, in [3], the percent response of DMSO control is 104% (inactive). Moreover, in assay [5], the GFP response, % of DMSO is 98.1% (inactive). The compound further displayed a double positive events in assay [6] of 54.8%. For the same compound, the vesicle binding response in [6] was 153% (inactive). Also, the inhibition was -0.24% (inactive) in [7], -6.66% (inactive) in assay [10] and 5% (inactive) in assay [14]. In assay [8], the superoxide response (% of plate) was 102% (inactive). Also, in assay [9], the aptamer binding inhibition was 2% (inactive). Moreover, the response in assay [11] is 0.35% (inactive). In addition, in assay [12], the binding (% of control) was 99% (inactive). Besides, the efflux inhibition (fraction of control) in assay [13] was 0.06 (inactive). The differentiation response in assay [15] is -18% (inactive).

On to `CN(CCc1cnn(C)c1)Cc1nc(CC2CC2)no1`, for which the percent of DMSO control GFP in assay [1] was 101% (inactive). Also, the values for the GFP response vs DMSO in assay [2] and in assay [4] were 101% (inactive) and 105% (inactive), respectively. Also, the percent response of DMSO control in assay [3] is 110% (inactive). Besides, in assay [5], the GFP response, % of DMSO is 105% (inactive). Further, the double positive events in assay [6] amounted to 58.1%. In assay [6], the vesicle binding response was 194% (inactive). For the same compound, the inhibition is -11.4% (inactive) in assay [7], 23.6% (inactive) in [10] and 8% (inactive) in assay [14]. Besides, in assay [8], the superoxide response (% of plate) was 106% (inactive). Also, in [9], the aptamer binding inhibition was 2% (inactive). The response in assay [11] was -2.33% (inactive). The binding (% of control) in assay [12] was 104% (inactive). Moreover, the efflux inhibition (fraction of control) in [13] is -0.16 (inactive). Moreover, in assay [15], the differentiation response is -9.89% (inactive).

On to `Cn1nc(-c2ccccn2)nc2c(=O)n(C)c(=O)nc1-2`, for which the percent of DMSO control GFP in [1] was 103% (inactive). Besides, the GFP response vs DMSO was 98.9% (inactive) in assay [2] and 105% (inactive) in assay [4]. Besides, the percent response of DMSO control in [3] was 110% (inactive). Also, the GFP response, % of DMSO in assay [5] was 105% (inactive). Further, the double positive events in [6] worked out at 59.4%. Besides, the vesicle binding response in assay [6] was 165% (inactive). Further, the values for the inhibition in assay [7], in assay [10] and in assay [14] were -40.4% (inactive), 17.4% (inactive) and -1% (inactive), respectively. For the same compound, the superoxide response (% of plate) in assay [8] is 107% (inactive). For the same compound, the aptamer binding inhibition in assay [9] was 61% (active). For the same compound, the response in assay [11] is -11.7% (inactive). Also, the binding (% of control) in assay [12] is 94.9% (inactive). The efflux inhibition (fraction of control) in [13] is -0.12 (inactive). For the same compound, the differentiation response in [15] is -22.8% (inactive).
